Reference: the supplement of paper PMC11732987, “Enantioselective OTUD7B fragment discovery through chemoproteomics screening and high-throughput optimisation” (Communications Chemistry, 2025)
Unmarked numbers belong to inactive results.

Tests used:
Assay in all cases: log2 ratio of Biotin-Ahx-Ub-VS probe labelling (fragment/DMSO); higher = less target engagement (more negative = stronger competition), active = hit call of the paper (q ≤ 0.05, log2 ratio ≤ -1)
Settings in all cases: compound concentration: 200 uM; treatment time: 3 h
OTUD6B = target: T1, OTUD6B (UniProt Q8N6M0)
T1 sequence (whole entry): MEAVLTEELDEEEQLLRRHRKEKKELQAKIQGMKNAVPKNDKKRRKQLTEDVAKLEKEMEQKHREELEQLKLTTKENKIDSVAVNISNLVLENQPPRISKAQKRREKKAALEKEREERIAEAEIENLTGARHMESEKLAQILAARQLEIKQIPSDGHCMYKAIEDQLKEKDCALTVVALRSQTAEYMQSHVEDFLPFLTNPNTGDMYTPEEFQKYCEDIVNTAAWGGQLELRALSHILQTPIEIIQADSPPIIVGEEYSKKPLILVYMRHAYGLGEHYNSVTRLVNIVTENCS
Method in brief: (§1)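 The table lists average log2 ratios of fragment over vehicle, from an unpaired t-test on global-median-normalised Spectronaut label-free quantities. Proteins with ≥2 unique peptides were used. Samples were HEK293T lysate (495 µg) treated in triplicate with fragment at 200 µM or vehicle for 3 h, then with Biotin-Ahx-Ub-VS (0.5 µM final) for 1 h, with labelled DUBs NeutrAvidin-enriched and run by diaPASEF LC-MS/MS.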

OTUD7B = target: T2, OTUD7B (UniProt Q6GQQ9)
T2 sequence (whole entry): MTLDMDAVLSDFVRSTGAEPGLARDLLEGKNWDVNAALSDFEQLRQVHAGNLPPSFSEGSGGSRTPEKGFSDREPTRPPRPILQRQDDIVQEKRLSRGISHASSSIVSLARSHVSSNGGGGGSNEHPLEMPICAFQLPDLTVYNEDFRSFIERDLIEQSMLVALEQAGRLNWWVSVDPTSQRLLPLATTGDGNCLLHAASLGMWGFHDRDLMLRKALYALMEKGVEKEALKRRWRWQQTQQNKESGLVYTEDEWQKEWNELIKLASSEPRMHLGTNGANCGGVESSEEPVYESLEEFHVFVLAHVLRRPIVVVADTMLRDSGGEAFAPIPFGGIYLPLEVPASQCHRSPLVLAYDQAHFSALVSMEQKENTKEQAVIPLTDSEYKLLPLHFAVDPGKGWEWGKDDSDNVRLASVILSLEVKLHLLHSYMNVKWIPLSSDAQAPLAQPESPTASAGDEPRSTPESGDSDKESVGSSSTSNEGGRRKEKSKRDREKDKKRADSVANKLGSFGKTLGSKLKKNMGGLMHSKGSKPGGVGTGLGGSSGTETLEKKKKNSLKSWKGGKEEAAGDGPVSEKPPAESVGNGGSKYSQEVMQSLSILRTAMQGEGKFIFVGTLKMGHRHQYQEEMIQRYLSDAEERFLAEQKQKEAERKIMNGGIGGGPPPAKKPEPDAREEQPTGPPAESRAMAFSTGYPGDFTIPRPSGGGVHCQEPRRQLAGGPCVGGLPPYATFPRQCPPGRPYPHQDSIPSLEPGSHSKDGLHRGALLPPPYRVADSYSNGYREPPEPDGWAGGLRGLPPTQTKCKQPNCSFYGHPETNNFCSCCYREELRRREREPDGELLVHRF
Method in brief: as §1

PRPF8 = PRPF8 (UniProt Q6P2Q9)
Method in brief: as §1

PSMD7 = target: T3, PSMD7 (UniProt P51665)
T3 sequence (whole entry): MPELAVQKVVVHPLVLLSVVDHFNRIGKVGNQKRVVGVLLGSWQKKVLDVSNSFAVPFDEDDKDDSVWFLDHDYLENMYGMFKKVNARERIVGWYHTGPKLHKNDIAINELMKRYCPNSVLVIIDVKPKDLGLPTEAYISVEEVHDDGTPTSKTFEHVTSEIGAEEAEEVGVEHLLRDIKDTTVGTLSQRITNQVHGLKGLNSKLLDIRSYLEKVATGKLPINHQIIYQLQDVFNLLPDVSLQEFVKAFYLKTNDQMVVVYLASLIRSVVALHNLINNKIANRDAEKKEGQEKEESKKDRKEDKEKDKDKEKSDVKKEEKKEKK
Method in brief: as §1

UCHL1 = UCHL1 (UniProt P09936)
Method in brief: as §1

UCHL3 = target: T4, UCHL3 (UniProt P15374)
T4 sequence (whole entry): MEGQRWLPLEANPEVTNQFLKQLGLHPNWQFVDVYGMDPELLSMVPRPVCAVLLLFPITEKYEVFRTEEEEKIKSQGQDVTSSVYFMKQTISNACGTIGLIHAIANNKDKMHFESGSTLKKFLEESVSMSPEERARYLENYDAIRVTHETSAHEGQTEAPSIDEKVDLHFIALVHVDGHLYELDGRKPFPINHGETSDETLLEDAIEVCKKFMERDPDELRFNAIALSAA
Method in brief: as §1

UCHL5 = target: T5, UCHL5 (UniProt Q9Y5K5)
T5 sequence (whole entry): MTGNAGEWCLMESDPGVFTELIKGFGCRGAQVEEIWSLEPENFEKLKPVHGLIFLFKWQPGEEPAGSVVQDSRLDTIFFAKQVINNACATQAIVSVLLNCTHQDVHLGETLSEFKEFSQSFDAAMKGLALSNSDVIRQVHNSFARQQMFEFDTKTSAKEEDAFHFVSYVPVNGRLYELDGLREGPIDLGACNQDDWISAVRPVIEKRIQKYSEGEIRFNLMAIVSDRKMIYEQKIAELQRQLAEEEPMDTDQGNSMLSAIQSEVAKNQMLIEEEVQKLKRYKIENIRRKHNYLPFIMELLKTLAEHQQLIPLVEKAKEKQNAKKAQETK
Method in brief: as §1

USP10 = USP10 (UniProt Q14694)
Method in brief: as §1

USP15 = target: T6, USP15 (UniProt Q9Y4E8)
T6 sequence (whole entry): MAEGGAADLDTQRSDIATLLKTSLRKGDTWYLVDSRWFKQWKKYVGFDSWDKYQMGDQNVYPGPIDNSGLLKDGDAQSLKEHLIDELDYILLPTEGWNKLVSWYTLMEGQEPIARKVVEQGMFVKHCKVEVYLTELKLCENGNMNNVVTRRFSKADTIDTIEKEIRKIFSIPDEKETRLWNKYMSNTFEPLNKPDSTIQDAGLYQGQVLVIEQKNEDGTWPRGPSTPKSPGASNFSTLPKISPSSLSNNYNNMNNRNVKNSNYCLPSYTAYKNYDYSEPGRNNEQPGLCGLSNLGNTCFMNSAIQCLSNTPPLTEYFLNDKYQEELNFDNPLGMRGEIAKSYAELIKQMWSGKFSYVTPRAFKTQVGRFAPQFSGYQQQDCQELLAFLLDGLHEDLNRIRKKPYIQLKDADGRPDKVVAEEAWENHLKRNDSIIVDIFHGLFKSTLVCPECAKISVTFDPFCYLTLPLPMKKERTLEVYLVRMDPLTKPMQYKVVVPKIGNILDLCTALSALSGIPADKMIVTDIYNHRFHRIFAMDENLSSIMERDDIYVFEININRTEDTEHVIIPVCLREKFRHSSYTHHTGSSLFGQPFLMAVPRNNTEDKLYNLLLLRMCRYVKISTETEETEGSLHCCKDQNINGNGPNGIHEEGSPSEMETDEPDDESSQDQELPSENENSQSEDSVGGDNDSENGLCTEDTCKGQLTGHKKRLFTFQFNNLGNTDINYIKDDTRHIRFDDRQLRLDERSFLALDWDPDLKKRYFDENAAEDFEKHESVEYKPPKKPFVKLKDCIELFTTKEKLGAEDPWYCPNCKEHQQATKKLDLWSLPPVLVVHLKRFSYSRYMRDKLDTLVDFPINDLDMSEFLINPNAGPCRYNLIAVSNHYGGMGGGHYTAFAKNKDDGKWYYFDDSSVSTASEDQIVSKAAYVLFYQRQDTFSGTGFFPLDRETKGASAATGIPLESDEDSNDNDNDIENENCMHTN
Method in brief: as §1

USP16 = USP16 (UniProt Q9Y5T5)
Method in brief: as §1

Chain of USP10 (Q14694 whole entry): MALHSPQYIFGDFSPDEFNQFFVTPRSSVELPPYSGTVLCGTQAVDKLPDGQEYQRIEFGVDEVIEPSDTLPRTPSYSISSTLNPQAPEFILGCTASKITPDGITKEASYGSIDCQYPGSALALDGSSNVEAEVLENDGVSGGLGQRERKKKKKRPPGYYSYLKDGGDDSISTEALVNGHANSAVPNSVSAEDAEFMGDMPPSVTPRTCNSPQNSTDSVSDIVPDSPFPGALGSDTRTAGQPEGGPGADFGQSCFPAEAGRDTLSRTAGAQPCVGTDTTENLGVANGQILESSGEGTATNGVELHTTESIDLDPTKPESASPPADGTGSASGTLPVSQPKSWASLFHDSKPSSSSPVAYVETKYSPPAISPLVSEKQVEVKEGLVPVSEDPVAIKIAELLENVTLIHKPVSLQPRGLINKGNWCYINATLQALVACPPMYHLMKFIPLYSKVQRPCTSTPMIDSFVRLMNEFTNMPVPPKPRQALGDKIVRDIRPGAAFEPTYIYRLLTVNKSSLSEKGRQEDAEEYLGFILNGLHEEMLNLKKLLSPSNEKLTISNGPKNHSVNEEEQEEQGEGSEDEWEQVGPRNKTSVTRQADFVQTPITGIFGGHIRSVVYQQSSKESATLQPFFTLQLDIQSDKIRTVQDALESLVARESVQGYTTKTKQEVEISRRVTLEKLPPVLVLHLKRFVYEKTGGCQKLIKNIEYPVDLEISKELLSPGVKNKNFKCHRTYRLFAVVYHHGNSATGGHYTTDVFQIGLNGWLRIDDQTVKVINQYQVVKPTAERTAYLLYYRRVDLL
Chain of UCHL1 (P09936 whole entry, looked up): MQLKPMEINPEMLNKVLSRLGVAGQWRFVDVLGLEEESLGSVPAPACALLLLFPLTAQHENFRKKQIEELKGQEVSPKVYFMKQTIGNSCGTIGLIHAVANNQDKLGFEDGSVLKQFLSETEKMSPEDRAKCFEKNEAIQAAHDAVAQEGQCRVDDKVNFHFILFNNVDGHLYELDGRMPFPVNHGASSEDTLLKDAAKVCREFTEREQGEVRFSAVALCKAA
Chain of USP16 (Q9Y5T5 whole entry, looked up): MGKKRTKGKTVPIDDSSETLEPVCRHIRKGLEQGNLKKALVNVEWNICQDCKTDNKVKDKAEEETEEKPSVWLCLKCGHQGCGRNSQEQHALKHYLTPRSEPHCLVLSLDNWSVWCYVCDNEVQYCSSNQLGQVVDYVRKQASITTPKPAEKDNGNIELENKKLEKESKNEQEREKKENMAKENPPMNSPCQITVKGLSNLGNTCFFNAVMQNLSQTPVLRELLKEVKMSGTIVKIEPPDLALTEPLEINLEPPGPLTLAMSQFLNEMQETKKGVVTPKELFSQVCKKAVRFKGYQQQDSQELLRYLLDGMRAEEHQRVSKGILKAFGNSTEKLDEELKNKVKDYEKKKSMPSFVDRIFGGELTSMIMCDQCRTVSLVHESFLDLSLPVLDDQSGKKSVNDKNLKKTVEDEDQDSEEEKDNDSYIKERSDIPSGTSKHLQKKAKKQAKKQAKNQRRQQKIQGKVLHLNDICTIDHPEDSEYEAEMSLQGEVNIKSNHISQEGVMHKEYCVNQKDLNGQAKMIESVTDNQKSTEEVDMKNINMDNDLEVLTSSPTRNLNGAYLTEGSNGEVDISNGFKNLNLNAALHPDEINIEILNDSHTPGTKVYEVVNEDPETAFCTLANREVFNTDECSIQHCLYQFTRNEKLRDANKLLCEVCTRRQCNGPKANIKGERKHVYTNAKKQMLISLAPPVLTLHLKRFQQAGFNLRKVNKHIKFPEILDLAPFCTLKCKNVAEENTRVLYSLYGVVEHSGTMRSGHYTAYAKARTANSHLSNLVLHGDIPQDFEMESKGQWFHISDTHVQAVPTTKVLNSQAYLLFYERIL

## COc1ccc(-c2csc(NC(=O)CCl)n2)cc1
OTUD6B
  log2 ratio of Biotin-Ahx-Ub-VS probe labelling: -0.417
OTUD7B
  log2 ratio of Biotin-Ahx-Ub-VS probe labelling: -0.639
PRPF8
  log2 ratio of Biotin-Ahx-Ub-VS probe labelling: 0.0611
PSMD7
  log2 ratio of Biotin-Ahx-Ub-VS probe labelling: -0.221
UCHL1
  log2 ratio of Biotin-Ahx-Ub-VS probe labelling: -1.27 (active)
UCHL3
  log2 ratio of Biotin-Ahx-Ub-VS probe labelling: -0.274
UCHL5
  log2 ratio of Biotin-Ahx-Ub-VS probe labelling: -3.29 (active)
USP10
  log2 ratio of Biotin-Ahx-Ub-VS probe labelling: -0.17
USP15
  log2 ratio of Biotin-Ahx-Ub-VS probe labelling: -0.394
USP16
  log2 ratio of Biotin-Ahx-Ub-VS probe labelling: -0.287
